The list is not random: actives were taken first. Their share in the collection is about 2.8%.
KDM5B inhibitor – Primary screen for KDM5B Histone Demethylases FDH-coupled qHTS; Lysine-specific demethylase 5B (Homo sapiens), Q9UGL1; KDM5B demethylase, FDH-coupled NADH fluorescence (FDH is formaldehyde dehydrogenase); Potency, µM (series often up to 57.7 µM), usual class: inhibitors; 220,000 compounds, 2.6% hits; AID 1347165, 2019; further: potency means the concentration at half of the fitted maximal effect; 0% is about no effect; nearly all actives have a fitted effect of over 70% in size
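Coupled FDH/NAD⁺ fluorescence readout. KDM5BΔAP 200 nM final; compound titration, 10 min RT preincubation; substrate mix 12.5 µM H3K4me3, 25 µM 2-OG, 50 µM Fe(II), 100 µM ascorbate, 0.25 mM NAD⁺, 0.25 U/mL FDH; ΔRFU over 30 min.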
IP6K1 inhibitor – Primary qHTS assay for small molecule inhibitors of Inositol hexaphosphate kinase 1 (IP6K1); activity change, % (series mostly up to about 58 µM); IP6K1 kinase, ADP-Glo luminescence, 2 h; stronger effect = lower value; 140,000 compounds, 0.81% hits; Inositol hexakisphosphate kinase 1 (Homo sapiens), Q92551; in the data active means activity change below about -25%; further: on the % scale 0 is the no-effect control and ±100 the full control effect
Target sequence (Q92551 whole entry, looked up): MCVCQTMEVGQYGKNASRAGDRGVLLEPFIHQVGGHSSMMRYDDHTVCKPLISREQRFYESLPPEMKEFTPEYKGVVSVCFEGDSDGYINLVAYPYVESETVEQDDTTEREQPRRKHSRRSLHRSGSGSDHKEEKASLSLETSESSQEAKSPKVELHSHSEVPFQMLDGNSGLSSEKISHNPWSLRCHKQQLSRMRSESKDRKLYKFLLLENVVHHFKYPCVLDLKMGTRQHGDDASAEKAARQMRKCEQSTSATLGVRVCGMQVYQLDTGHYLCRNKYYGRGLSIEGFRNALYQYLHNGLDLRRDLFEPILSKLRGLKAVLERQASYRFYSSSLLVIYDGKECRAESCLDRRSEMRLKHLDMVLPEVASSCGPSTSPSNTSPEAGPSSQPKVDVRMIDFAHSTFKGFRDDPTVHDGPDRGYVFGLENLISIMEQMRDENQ
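ADP-Glo luminescence measures ADP made by human IP6K1 during a 2 h RT reaction with ATP/IP6 (mix at 1.3 mM/130 uM); top library doses 57.5 and 19.1 uM final.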
SNCA viab count – GF-AFC viability counterscreen for inhibitors of alpha-synuclein gene (SNCA) expression; HEK-293-SNCA-luc viability, GF-AFC fluorescence, 24 h; Potency, µM (highest dose often 57.1 µM), without a hit: top-dose activity change, negative = cytotoxicity, most hits filed as cytotoxic; 150,000 compounds, 0.12% hits; AID 1671193, 2021;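 further: potency means the concentration at half of the fitted maximal effect; 0% = DMSO-treated cells and -100% = medium-only wells without cells; nearly all actives have a fitted effect of over 30% in size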
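Cytotoxicity counterscreen: after 24 h compound treatment of genome-edited SNCA-luciferase HEK-293 cells, live-cell protease substrate GF-AFC read by fluorescence after 30 min; activity scaled between DMSO (0%) and medium-only (-100%), curves Hill-fitted.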
SNCA expr inhib – Primary qHTS assay for inhibitors of alpha-synuclein gene (SNCA) expression; Potency, µM (series often up to 57.2 µM), inactives show at the top dose activity change, negative = inhibition, hits mostly inhibitors; 140,000 compounds, 0.17% hits; HEK-293 SNCA-luciferase knock-in, luminescence, 24 h;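 further: potency means the concentration at half of the fitted maximal effect; plate controls were DMSO cells for no effect and cell-free wells for full effect; nearly all actives have a fitted effect of over 45% in size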
Active calls of the source: *; i = inactive; ? = inconclusive; . = not tested or not shown; [ ] = dose if it differs, or a comment. Unless noted, the call rests on the fitted dose curve; in most records, active means well fitted curve in the direction sought with a large enough effect; inconclusive means small, poorly fitted or top-dose-only effect, or another doubt; inactive means no such curve, though single readings can be large; an effect the other way counts as inactive or inconclusive.

SMILES | KDM5B inhibitor | IP6K1 inhibitor | SNCA viab count | SNCA expr inhib
CN(Cc1cc(C2CC2)n[nH]1)c1nccc(-c2cccnc2)n1 | 22µM* | 29 | -1% | 34%
COc1cccc(CNC(=O)CCNc2cnc3cnccn23)c1 | 20µM* | 11 | ? | 1%
CCCNC(=O)N1CCc2c(sc3ncnc(N4CCN(C)CC4)c23)C1 | 28µM* | -3 | 5% | -6%
Cc1cn2nc(-c3nc(C4CCCN(C(=O)Cc5ccsc5)C4)no3)cc2c(=O)[nH]1 (configuration not stated) | i | 5 | -4% | 0%
Cc1cc(C[C@@H]2COC[C@@H]2NC(=O)c2cc(C)oc2-c2ccccc2)on1 | 28µM* | 14 | 7% | -5%
C=CCOc1cccc(NC(=O)c2ccccc2Br)c1 | i | . | . | .
CCOC(=O)C1CCN(C(=O)c2cn3cc(-c4ccc(C(F)(F)F)cc4)sc3n2)CC1 | . | -12 | 19% | 3%
COc1ncc(-c2cc(C(=O)NCc3cnn(C)c3)c3c(c2)N(C)CCO3)cn1 | i | -18 | -1%[87.6 µM] | -4%[87.6 µM]
COC(=O)c1ccc([C@H]2Nc3ccc(S(=O)(=O)Nc4cccc(C)c4)cc3[C@H]3C=CC[C@H]32)cc1 | ? | 6 | -1% | 10%
C[C@H](C(=O)N1CCCC1)[C@@H]1CC[C@@]2(C)Cc3sc(-c4ccsc4)nc3[C@@H](C)[C@@H]2[C@H]1O | ? | 0 | 5% | 5.6µM*
COc1ccc(S(=O)(=O)N2CC[C@H](NC(=O)Cc3cccs3)C[C@H]2C(=O)N[C@@H](CC2CCCCC2)C(N)=O)cc1 | i | -8 | -5% | -6%
c1cn(-c2ccc(OCC3CCCO3)cc2)c(-c2cc3n(n2)CCNC3)n1 (configuration not stated) | ? | -3 | -4% | -25%
OCC1CN(c2ncccn2)CC12CCN(Cc1ccc3[nH]ccc3c1)CC2 (configuration not stated) | 22µM* | 16 | 8% | ?
COc1ccc(OCC2(C)COc3ccc(C(=O)NCC(C)C)cc3N2)cc1 (configuration not stated) | 25µM* | -1 | -1%[87.6 µM] | ?
Cc1cccc(N2CCN(C(=O)c3noc(-c4ccc[nH]c4=O)n3)CC2)c1 | 28µM* | 10 | 5% | 6%
CN(CCO)c1ccc(-c2nc(CCCc3ccccc3)no2)cn1 | ? | -4 | -6% | 106%
CCn1ccc(C(=O)N2CCCC3(C2)Nc2cccnc2NC3=NCc2ccccc2)n1 (configuration not stated) | 28µM* | 0 | 6% | ?
OCC1CN(c2ncccn2)CC12CCN(Cc1cccc3[nH]ccc13)CC2 (configuration not stated) | 32µM* | 1 | -1% | 37%
C[S+](=O)([O-])CCn1ncc2cc(OCc3cccc(-c4ccc(F)cc4)c3)ccc21 | 35µM* | -3 | -21%[87.6 µM] | -6%[87.6 µM]
C=CCNC(=O)CC1COc2ccc(C(=O)NCCOC)cc2N1C (configuration not stated) | 28µM* | 4 | -14% | 4%
Clc1ccccc1-c1nc(NCc2cccs2)c2ccccc2n1 | . | . | -8% | -5%
COc1cc(F)ccc1-c1cc2c(ccn2C)c(C(=O)NCc2cccnc2)n1 | 40µM* | -1 | -18%[87.6 µM] | 10%[87.6 µM]
NC(=O)NCCC(=O)N1CCc2onc(-c3cccc4ccccc34)c2C1 | 25µM* | -6 | 3% | ?
COCCN1C(=O)c2ccccc2C(C(=O)Nc2nc3c(s2)CCC3)C12CCCCC2 (configuration not stated) | ? | 29 | -5% | -26%
Cc1ccc(Cl)cc1NC(=O)CSCc1cnn(-c2ccccc2)c1-n1cccc1 | i | 25 | -16% | ?
SMILES | KDM5B inhibitor | IP6K1 inhibitor | SNCA viab count | SNCA expr inhib
CCOC(=O)CN1CCCC1c1ccc(C(=O)NCCn2ccnc2)s1 (configuration not stated) | 28µM* | 13 | 3% | -31%
O=C(CCC1CCN(C(=O)c2ccccc2)CC1)NCCCN1CCCc2ccccc21 | 10µM* | 36 | 4% | 10%
CN(C)CC(O)c1cc2n(n1)CCCN(C(=O)c1cccn1C1CC1)C2 (configuration not stated) | i | 17 | 2% | -31%
CC(=O)N1CCN(C(=O)C2CCCCN2Cc2ccc(-c3cccs3)cc2)CC1 (configuration not stated) | . | 10 | -1% | 2%
CC1(CNc2ccccc2)COc2ccc(C(=O)NCc3cccs3)cc2N1 (configuration not stated) | ? | -3 | -8%[87.6 µM] | ?
N#Cc1ccc(CN2C[C@@H]3C(=O)N(CCN4CCc5ccccc5C4)C(=O)[C@@H]3C2)cc1 | 25µM* | -17 | 33% | 27%
Cc1cc(NC(=O)c2cc3n(n2)CC(c2ccc(Cl)cc2)OC3)ccc1F (configuration not stated) | ? | 21 | 6% | 23%
Cc1ccc(C(=O)O)cc1-c1ccc(/C=C(/C#N)c2nc3ccccc3[nH]2)o1 | i | . | . | .
Cc1ccc2nc([C@H]3CCN(C4CCC4)C3)[nH]c2c1 | 28µM* | 2 | -8%[87.6 µM] | ?
COc1ccc(Cl)cc1C(=O)NCc1nnc2ccc(-c3ccc(Cl)cc3)nn12 | i | 11 | -7% | -24%
COc1ccc(-c2cc3c(=O)n(CCNC(=O)Cc4ccc(C)cc4)ccn3n2)cc1 | 20µM* | 8 | -17% | 1%
Cc1ccc(-c2cc(N3CCCN(C(=O)Cc4ccsc4)CC3)n[nH]2)cc1C | ? | -18 | -3% | -18%
COc1ccc(NC(=O)c2c(NCc3cccc(OC)c3)sc3c2CCCC3)cc1 | ? | -1 | 5% | ?
Cc1ccc2nc(SCC(=O)N3CCN(S(=O)(=O)c4ccccc4)C3)[nH]c2c1 | i | . | . | .
CCCNC(=O)Cc1csc2nc(C)c(-c3cc(C)n(-c4ccc(Cl)c(Cl)c4)n3)c(=O)n12 | 28µM* | 16 | -4% | -25%
O=C(NCc1ccccc1)c1nc2c(o1)CCN(Cc1ccc(F)cc1F)CC2 | ? | 2 | -9%[87.6 µM] | 11%[87.6 µM]
COCCNC(=O)c1ccc2c(c1)N(C)C(CC(=O)NCc1ccccn1)CO2 (configuration not stated) | 28µM* | -16 | -7% | ?
COc1ccc(-c2nc(C)nc3c2CCN(Cc2cc(C)on2)CC3)cc1 | 20µM* | -6 | 5% | 2%
CC(C)(C)c1ccc(CN(Cc2ccccc2)C(=S)Nc2ccc(Br)cc2)cc1 | i | . | . | .
Cc1ccc(OCCSc2nc3ccccc3n2CC(=O)N2CCCCC2)c(C)c1 | ? | 19 | 14µM* | -8%
Cc1ccc(-c2cc3c(=O)n(CCNC(=O)Cc4ccsc4)ccn3n2)cc1C | i | -11 | -7% | 33%
Cc1ccc(NC(=O)c2cnc(NCc3ccc4c(c3)OCO4)nc2C)c(C)c1 | i | . | . | .
Cn1nccc1C(=O)N[C@@H]1CN(c2ncccn2)C[C@H]1CO | ? | 4 | -3% | -15%
COc1cc(C)c2c(c1C)C[C@H](C(C)C(=O)NCc1ccco1)CC2 (some centres not stated) | 35µM* | 14 | -5%[87.6 µM] | -8%[87.6 µM]
Cc1ccccc1-c1nc2cnccn2c1NCCC(=O)N1CCCCC1 | 25µM* | 23 | 20% | 117%
COc1cccc([S+](=O)([O-])N2CCC(c3nnc4n3C(C(=O)O)CC4)CC2)c1 (configuration not stated) | 79µM* | -5 | 3% | -12%
COc1ccc(NC(=O)c2cc3c(N(C)Cc4ccccc4)nc(C)cn3n2)cc1OC | 32µM* | 0 | ? | 2%
